Rows were chosen to be rich in hits. Some 3.4% of all compounds tested hit in one or more screens of this group.
FBW7 act: human FBW7 E3 ligase activation, primary screen; Q969H0; normalized activity (activation), % at 26.1 µM; 0.13% of 650,000 active; AlphaScreen FBW7–phospho-cyclin E peptide binding, activator screen; in the data active = normalized activity above about 1.9%;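 note: purified mutant Fbw7 with reduced substrate affinity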
MITF primary: human MITF inhibition, primary screen; O75030; AlphaScreen MITF homodimerization, bead proximity signal; inhibition, % at 2.6 µM; 0.91% of 650,000 active; in the data active = inhibition above about 50%;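 note: 0% = vehicle wells with protein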
Target sequence (O75030 whole entry, looked up): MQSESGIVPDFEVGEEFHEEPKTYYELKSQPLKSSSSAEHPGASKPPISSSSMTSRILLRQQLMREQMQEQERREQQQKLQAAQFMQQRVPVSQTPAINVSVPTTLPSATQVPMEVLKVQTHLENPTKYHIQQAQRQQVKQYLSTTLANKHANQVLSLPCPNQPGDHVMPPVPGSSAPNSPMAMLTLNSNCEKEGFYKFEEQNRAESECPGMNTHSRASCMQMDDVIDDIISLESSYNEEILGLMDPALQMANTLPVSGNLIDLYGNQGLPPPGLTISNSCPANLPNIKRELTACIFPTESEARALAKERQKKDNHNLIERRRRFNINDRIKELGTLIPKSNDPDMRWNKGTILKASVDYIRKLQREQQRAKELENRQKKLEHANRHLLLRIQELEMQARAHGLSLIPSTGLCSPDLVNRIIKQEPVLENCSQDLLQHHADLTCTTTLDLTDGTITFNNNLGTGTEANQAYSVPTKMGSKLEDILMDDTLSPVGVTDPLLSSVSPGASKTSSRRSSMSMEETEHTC
TEAD-YAP inh: TEAD-YAP interaction inhibition; HEK-TIYL cells, TEAD-Gal4/YAP UAS-luciferase luminescence; inhibition, % at 9.12 µM; 1.4% of 640,000 active; AID 1259422; in the data active = inhibition above about 32%;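 note: 0% = median of test compound wells and 100% = reference inhibitor wells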
GPR151 activ: human GPR151 activation. activation, % at 11.2 µM. Q8TDV0. 1% of 650,000 active. AID 1508602. PathHunter beta-arrestin GPR151 cells, luminescence; in the data active = activation above about 4.9%;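 note: 0% = median of compound wells and 100% = cells with positive control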
* = called active by the depositor; ! = a repeat was not active.

How did CCCc1ccc(-c2ccc(OC(=O)C3CCCCC3)cc2)nc1 do in these assays?
FBW7 act: -0.1; MITF primary: 0.0; TEAD-YAP inh: 72.7*; GPR151 activ: -1.6

How did CC(=O)Nc1ccc(Nc2nc(N3CCC(N4CCOCC4)CC3)nc3c2ncn3CCN2CCCC2=O)cc1 do in these assays?
FBW7 act: -0.2; MITF primary: -3.2; TEAD-YAP inh: -0.9; GPR151 activ: 0.6

Results for O=C(COc1ccc(Cl)cc1Cl)Nn1c(=S)[nH]c2ccccc2c1=O ?
FBW7 act: -0.1; MITF primary: -9.1; TEAD-YAP inh: 1.9; GPR151 activ: -1.1

What do the screens show for `COc1ccccc1Nc1nc(C)nc2sc3c(c12)CCCC3`?
FBW7 act: 0.0; MITF primary: 3.1; TEAD-YAP inh: 8.3; GPR151 activ: -0.7

What do the screens show for `c1cc(Cn2cncn2)cc(Nc2nccc(-c3cncc(N4CCOCC4)c3)n2)c1`?
FBW7 act: 0.8; MITF primary: 14.3; TEAD-YAP inh: 92.2*; GPR151 activ: 0.3

Results for Cc1nc(NC(=O)c2ccccc2F)sc1C(=O)O ?
FBW7 act: 0.6; MITF primary: 17.9; TEAD-YAP inh: 5.1; GPR151 activ: -6.1

How did CN(C)c1ccc(-c2ccc(OC3CCN(CCc4ccccn4)CC3)cc2)cn1 do in these assays?
FBW7 act: -0.3; MITF primary: 9.9; TEAD-YAP inh: 52.9*; GPR151 activ: 0.8

What do the screens show for `COC(=O)C1=NN(C(=O)Cc2ccccc2)C(O)(C(C)(C)C)C1` (stereo not drawn)?
FBW7 act: 2.0*; MITF primary: 16.1; TEAD-YAP inh: -0.9; GPR151 activ: -0.4

Results for COCCNC(=O)CCC1CCN(Cc2ccc3c(c2)OCCO3)CC1 ?
FBW7 act: 0.2; MITF primary: 5.6; TEAD-YAP inh: 11.8; GPR151 activ: -0.3

What do the screens show for `CCS(=O)(=O)N1CCN(Cc2ccc(OC)c(OC)c2)CC1`?
FBW7 act: 0.0; MITF primary: 49.8; TEAD-YAP inh: 1.1; GPR151 activ: 0.3

Results for Nc1nc(NCc2cccc(C(F)(F)F)c2)cc(Nc2cnccn2)n1 ?
FBW7 act: 0.6; MITF primary: 3.8; TEAD-YAP inh: 55.8*; GPR151 activ: -0.7

Results for Nc1nc(SCC(=O)Nc2cccc(F)c2)[nH]c(=O)c1NC(=O)c1ccco1 ?
FBW7 act: 0.1; MITF primary: 3.0; TEAD-YAP inh: 4.7; GPR151 activ: -0.3

Results for CC(=O)C1=C(c2ccccc2)N(C(C)=O)n2cnnc2S1 ?
FBW7 act: 0.0; MITF primary: -5.3; TEAD-YAP inh: 15.6; GPR151 activ: 1.1

How did COC(=O)c1ccc(NC(=O)c2ccc(OC)c(I)c2)cc1 do in these assays?
FBW7 act: -0.1; MITF primary: 2.2; TEAD-YAP inh: -31.4; GPR151 activ: -1.1

What do the screens show for `COc1cccc2c1OC1(CCN(C(=O)c3cc(F)cc(F)c3)CC1)OC2`?
FBW7 act: -0.3; MITF primary: 22.6; TEAD-YAP inh: 9.7; GPR151 activ: 2.2

What do the screens show for `CS(=O)(=O)c1ccccc1C(=O)Nc1nc(-c2ccc(C#N)cc2)cs1`?
FBW7 act: 0.1; MITF primary: 4.2; TEAD-YAP inh: 34.0*; GPR151 activ: 0.5

How did NC(=S)NNc1cccc2cccnc12 do in these assays?
FBW7 act: -0.5; MITF primary: 74.2*!; TEAD-YAP inh: 2.4; GPR151 activ: 0.4

How did COc1ccc(-c2csc(Nc3ccccc3OC)n2)c(OC)c1 do in these assays?
FBW7 act: -0.1; MITF primary: -5.5; TEAD-YAP inh: -3.3; GPR151 activ: -1.1

What do the screens show for `OC[C@@H]1CCCN1c1ccnc2c(-c3ccc(F)c(Cl)c3)cnn12`?
FBW7 act: -0.1; MITF primary: 17.1; TEAD-YAP inh: 82.7*; GPR151 activ: -2.0

How did Oc1ccc(-c2cnn3c(N4CCC(O)CC4)ccnc23)cc1 do in these assays?
FBW7 act: -0.4; MITF primary: 6.0; TEAD-YAP inh: 51.5*; GPR151 activ: -0.8

How did CC(=O)Nc1cccc(C(F)(F)F)c1 do in these assays?
FBW7 act: -0.1; MITF primary: -8.9; TEAD-YAP inh: -3.8; GPR151 activ: 0.3

Results for CCOC(=O)C1CCN(c2nc3ccc(CC)cc3s2)CC1 ?
FBW7 act: 0.9; MITF primary: -5.0; TEAD-YAP inh: 55.5*; GPR151 activ: -1.3

How did COc1cc(Nc2nc(-c3csc4ccccc34)nc3c2ncn3-c2ccccc2)cc(OC)c1OC do in these assays?
FBW7 act: 0.0; MITF primary: 8.7; TEAD-YAP inh: -1.2; GPR151 activ: -1.7

How did CCOc1ccc2nc(NC(=O)C(C)(C)CC)sc2c1 do in these assays?
FBW7 act: -0.2; MITF primary: -8.2; TEAD-YAP inh: 40.8*; GPR151 activ: 0.1

What do the screens show for `Cc1nc2ccccn2c1C(=O)N/N=C/c1c(O)ccc2ccccc12`?
FBW7 act: -1.3; MITF primary: 30.0; TEAD-YAP inh: 71.2*; GPR151 activ: -1.4

How did FC(F)(F)c1cccc(-c2cnc3ccc(NCCCN4CCOCC4)nn23)c1 do in these assays?
FBW7 act: 1.9*; MITF primary: 6.8; TEAD-YAP inh: 15.6; GPR151 activ: 0.3

How did COC(=O)Cc1c(-c2ccccc2)c2cc(Cl)ccc2[nH]c1=O do in these assays?
FBW7 act: -0.1; MITF primary: 7.2; TEAD-YAP inh: 7.0; GPR151 activ: -2.1

How did C=CCNC(=O)/C(C#N)=C/c1c(Oc2ccccc2C)nc2ccccn2c1=O do in these assays?
FBW7 act: 0.0; MITF primary: -11.1; TEAD-YAP inh: 32.1*; GPR151 activ: -1.9

Results for CN(C)CCN1CCN(c2ccnc3cc4ccccc4cc23)CC1 ?
FBW7 act: 0.0; MITF primary: -11.0; TEAD-YAP inh: 44.5*; GPR151 activ: 0.0

What do the screens show for `COc1cccc(/C=C2/C=C(c3ccc(OC)c(OC)c3)OC2=O)c1`?
FBW7 act: 0.2; MITF primary: 3.4; TEAD-YAP inh: 4.8; GPR151 activ: 0.4

How did COc1cccc(Cn2c(C)nc3ccc([N+](=O)[O-])cc3c2=O)c1 do in these assays?
FBW7 act: -0.1; MITF primary: 6.5; TEAD-YAP inh: 4.7; GPR151 activ: -0.4

Results for Cc1ccnc(NC(c2ccncc2)c2ccc3ccc(C)nc3c2O)c1 (stereo not drawn) ?
FBW7 act: -0.2; MITF primary: 3.6; TEAD-YAP inh: 39.5*; GPR151 activ: 1.0

What do the screens show for `Cc1cc(C(=O)N2CCCC(c3nc(-c4ccncc4)ncc3-c3ccccc3C)C2)no1` (stereo not drawn)?
FBW7 act: 0.0; MITF primary: -7.5; TEAD-YAP inh: 58.3*; GPR151 activ: 1.1

Results for COc1ccc(C)cc1NC(=O)CSc1nc2cc3c(cc2cc1C#N)OCCO3 ?
FBW7 act: 0.2; MITF primary: 5.4; TEAD-YAP inh: 67.0*; GPR151 activ: -0.3

What do the screens show for `CCOC(=O)N1CCN(C(=O)CSc2nnc(-c3c[nH]c4ccccc34)n2CC)CC1`?
FBW7 act: 0.0; MITF primary: -13.1; TEAD-YAP inh: 35.8*; GPR151 activ: -1.9

How did COc1ccc2[nH]c(=O)c(CN(Cc3cccnc3)C(=O)Nc3ccccc3)cc2c1 do in these assays?
FBW7 act: 0.1; MITF primary: 2.8; TEAD-YAP inh: 17.1; GPR151 activ: -0.6

Results for Cc1ccc(S(=O)(=O)N2CCCCC2CCNC(=O)C(=O)NCc2cccs2)cc1 (stereo not drawn) ?
FBW7 act: 0.8; MITF primary: 9.1; TEAD-YAP inh: 48.4*; GPR151 activ: 0.0

Source: PubChem
